The results in this text go back to ChEMBL document CHEMBL3988442, “University of Dundee, Small-Polar-MMV Screening Library” (2021).

For some of these results: Entries with a potency or affinity are not part of this list.

Set-up in all cases: scale not given: direction of the effect not stated beside the values
Assay [1] addresses Protein translocase subunit SecA (Escherichia coli (strain K12)) (UniProt P10408). As to the kind of experiment: Assay to Identify E. coli SecA ATPase Inhibitors. Type of assay: functional. To be noted: 30 µM.
Assay [2] concerns the target T1, Ubiquitin-activating enzyme e1, putative (Leishmania donovani (strain BPK282A1)) (UniProt E9BSI1).
T1 sequence (whole entry): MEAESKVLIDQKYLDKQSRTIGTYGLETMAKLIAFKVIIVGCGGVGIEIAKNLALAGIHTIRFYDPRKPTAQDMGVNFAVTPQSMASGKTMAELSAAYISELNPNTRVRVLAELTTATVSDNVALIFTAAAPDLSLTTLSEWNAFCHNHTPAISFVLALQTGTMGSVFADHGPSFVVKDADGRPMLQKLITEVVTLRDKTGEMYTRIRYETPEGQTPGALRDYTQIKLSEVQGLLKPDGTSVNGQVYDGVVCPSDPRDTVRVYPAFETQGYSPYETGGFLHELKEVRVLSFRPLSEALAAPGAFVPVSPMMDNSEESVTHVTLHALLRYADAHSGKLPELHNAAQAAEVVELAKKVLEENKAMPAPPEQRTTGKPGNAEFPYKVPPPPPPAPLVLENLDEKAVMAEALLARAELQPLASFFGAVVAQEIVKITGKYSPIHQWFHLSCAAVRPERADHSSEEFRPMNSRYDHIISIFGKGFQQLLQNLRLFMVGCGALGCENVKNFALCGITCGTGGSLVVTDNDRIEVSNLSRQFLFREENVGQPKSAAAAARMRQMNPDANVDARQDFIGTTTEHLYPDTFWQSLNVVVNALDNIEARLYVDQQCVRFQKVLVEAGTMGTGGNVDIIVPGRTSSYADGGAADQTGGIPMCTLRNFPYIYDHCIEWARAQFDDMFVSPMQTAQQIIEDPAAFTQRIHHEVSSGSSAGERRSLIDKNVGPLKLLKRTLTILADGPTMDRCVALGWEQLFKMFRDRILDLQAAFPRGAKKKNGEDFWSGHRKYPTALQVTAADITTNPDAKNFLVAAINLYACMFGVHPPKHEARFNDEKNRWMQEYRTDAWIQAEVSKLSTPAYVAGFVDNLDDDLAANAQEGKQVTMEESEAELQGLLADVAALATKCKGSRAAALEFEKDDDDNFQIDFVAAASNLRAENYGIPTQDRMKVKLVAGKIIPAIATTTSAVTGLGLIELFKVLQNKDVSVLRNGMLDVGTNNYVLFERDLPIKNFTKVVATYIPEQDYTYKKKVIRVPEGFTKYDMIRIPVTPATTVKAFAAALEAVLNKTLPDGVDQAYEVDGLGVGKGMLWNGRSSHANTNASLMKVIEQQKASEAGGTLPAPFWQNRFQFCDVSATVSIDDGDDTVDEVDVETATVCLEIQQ
As to the kind of experiment: Leishmania donovani Ubiquitin Activating Enzyme (LdE1). Type of assay: functional. As to conditions: 30 µM.

Assay [3] deals with AMP-activated protein kinase, AMPK (Homo sapiens) (UniProt P54646+O43741+P54619+Q9UGJ0+Q9Y478+Q13131+Q9UGI9). As to the kind of experiment: AMP-dependent Kinase enzyme assay. An in vitro enzyme assay that detects ADP turnover that is directly proportional to AMPK activity. This uses naive AMPK that is activated during the assay with MK-8722. The format is functional. As to conditions: 30 µM.

Assay [4] addresses Sialic acid-binding Ig-like lectin 9 (Homo sapiens) (UniProt Q9Y336). As to the kind of experiment: Hs-Siglec9 ALPHAscreen SOP 20170721. As to conditions: 10 µM. In general terms: In Alpha technology, singlet oxygen from a donor bead excites a nearby acceptor bead.
The next assay concerns Trypanosoma cruzi. The experiment in a line: Trypanosoma cruzi phosphomannomutase and mannose-1-phosphate guanylyltransferase assay. The format is functional. To be noted: 10 µM.
Assay [5] addresses T2, Arginase-2, mitochondrial (Homo sapiens) (UniProt P78540).
T2 sequence (whole entry): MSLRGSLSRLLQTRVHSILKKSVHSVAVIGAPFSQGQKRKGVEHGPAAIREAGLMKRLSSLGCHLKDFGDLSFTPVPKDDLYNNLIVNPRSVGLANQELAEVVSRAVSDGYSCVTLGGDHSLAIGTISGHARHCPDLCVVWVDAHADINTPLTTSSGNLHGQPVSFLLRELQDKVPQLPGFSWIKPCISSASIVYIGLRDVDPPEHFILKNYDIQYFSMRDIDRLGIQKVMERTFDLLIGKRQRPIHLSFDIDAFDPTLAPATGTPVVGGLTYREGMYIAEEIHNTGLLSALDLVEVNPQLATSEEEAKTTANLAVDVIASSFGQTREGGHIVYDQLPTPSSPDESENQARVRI
The experiment in a line: in vitro enzyme assay to detect the production of urea directly proportional to the activity of Arginase II. Also: in the data most compounds retested in dose-response had high values. The format is functional. To be noted: 33.3 µM.

Assay [6] addresses T3, Proteasome subunit beta (Trypanosoma cruzi) (UniProt O96673).
T3 sequence (whole entry): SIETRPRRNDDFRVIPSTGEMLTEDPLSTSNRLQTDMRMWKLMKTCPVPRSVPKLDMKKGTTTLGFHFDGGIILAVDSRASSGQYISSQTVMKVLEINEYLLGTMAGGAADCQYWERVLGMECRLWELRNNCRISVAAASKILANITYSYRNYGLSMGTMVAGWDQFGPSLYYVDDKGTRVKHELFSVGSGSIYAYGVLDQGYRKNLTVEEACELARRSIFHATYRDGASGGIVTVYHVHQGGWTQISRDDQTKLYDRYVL
The experiment in a line: Trypanosoma cruzi proteasome chymotrypsin-like activity (TcProtChymo) assay. Also: in the data most compounds retested in dose-response had high values. The format is functional. To be noted: 9.37 µM.

For the next assay, the species on record is Homo sapiens. As to the kind of experiment: To identify inhibition of the IFN signalling (Jak-Stat) pathway via expression of an eGFP reporter gene under the control of an IFN-stimulated response element (ISRE) containing MxA promoter. The format is functional. To be noted: 30 µM. Background: Reporter assays use an easily measured gene product as a stand-in for the process of interest.

For assay [7], the target named is T4, Tyrosyl-tRNA synthetase, putative (Trypanosoma cruzi (strain CL Brener)) (UniProt Q4DSP6).
T4 sequence (whole entry): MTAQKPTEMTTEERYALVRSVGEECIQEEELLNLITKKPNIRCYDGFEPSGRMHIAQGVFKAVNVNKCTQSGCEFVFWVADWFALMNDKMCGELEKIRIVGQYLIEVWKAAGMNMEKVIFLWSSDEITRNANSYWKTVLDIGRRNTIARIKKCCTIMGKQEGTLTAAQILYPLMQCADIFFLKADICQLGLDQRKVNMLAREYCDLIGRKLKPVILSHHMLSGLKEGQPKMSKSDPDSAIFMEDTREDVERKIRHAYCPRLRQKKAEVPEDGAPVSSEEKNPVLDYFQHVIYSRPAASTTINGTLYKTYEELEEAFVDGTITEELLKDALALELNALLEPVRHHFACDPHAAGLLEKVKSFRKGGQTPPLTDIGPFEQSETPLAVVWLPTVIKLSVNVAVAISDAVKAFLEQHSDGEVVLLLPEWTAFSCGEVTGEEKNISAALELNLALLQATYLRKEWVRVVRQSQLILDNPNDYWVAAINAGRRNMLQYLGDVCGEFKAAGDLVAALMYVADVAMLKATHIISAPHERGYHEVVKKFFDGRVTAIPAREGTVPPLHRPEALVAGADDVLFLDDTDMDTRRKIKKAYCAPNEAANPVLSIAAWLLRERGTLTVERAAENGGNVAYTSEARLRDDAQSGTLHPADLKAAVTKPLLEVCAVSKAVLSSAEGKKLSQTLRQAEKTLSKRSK
As to the kind of experiment: Trypanosoma cruzi tyrosyl tRNA synthetase (TcYRS) _High Tyrosine SOP. Also: in the data most compounds retested in dose-response had high values. Type of assay: functional. As to conditions: 30 µM.

In assay [8] the target is T4, Tyrosyl-tRNA synthetase, putative (Trypanosoma cruzi (strain CL Brener)). As to the kind of experiment: Trypanosoma cruzi tyrosyl tRNA synthetase (TcYRS) SOP. The format is functional. As to conditions: 30 µM.
Assay [9] has as its target Chromo domain-containing protein 1 (Saccharomyces cerevisiae (strain ATCC 204508 / S288c) (Baker's yeast)) (UniProt P32657). As to the kind of experiment: ScCHD-1 Enzyme Inhibition Assay. Also: in the data most compounds retested in dose-response had high values. Type of assay: functional. As to conditions: 30 µM.

Chain of Chromo domain-containing protein 1 (Saccharomyces cerevisiae (strain ATCC 204508 / S288c) (Baker's yeast)) (P32657 whole entry, the tested form may be a part): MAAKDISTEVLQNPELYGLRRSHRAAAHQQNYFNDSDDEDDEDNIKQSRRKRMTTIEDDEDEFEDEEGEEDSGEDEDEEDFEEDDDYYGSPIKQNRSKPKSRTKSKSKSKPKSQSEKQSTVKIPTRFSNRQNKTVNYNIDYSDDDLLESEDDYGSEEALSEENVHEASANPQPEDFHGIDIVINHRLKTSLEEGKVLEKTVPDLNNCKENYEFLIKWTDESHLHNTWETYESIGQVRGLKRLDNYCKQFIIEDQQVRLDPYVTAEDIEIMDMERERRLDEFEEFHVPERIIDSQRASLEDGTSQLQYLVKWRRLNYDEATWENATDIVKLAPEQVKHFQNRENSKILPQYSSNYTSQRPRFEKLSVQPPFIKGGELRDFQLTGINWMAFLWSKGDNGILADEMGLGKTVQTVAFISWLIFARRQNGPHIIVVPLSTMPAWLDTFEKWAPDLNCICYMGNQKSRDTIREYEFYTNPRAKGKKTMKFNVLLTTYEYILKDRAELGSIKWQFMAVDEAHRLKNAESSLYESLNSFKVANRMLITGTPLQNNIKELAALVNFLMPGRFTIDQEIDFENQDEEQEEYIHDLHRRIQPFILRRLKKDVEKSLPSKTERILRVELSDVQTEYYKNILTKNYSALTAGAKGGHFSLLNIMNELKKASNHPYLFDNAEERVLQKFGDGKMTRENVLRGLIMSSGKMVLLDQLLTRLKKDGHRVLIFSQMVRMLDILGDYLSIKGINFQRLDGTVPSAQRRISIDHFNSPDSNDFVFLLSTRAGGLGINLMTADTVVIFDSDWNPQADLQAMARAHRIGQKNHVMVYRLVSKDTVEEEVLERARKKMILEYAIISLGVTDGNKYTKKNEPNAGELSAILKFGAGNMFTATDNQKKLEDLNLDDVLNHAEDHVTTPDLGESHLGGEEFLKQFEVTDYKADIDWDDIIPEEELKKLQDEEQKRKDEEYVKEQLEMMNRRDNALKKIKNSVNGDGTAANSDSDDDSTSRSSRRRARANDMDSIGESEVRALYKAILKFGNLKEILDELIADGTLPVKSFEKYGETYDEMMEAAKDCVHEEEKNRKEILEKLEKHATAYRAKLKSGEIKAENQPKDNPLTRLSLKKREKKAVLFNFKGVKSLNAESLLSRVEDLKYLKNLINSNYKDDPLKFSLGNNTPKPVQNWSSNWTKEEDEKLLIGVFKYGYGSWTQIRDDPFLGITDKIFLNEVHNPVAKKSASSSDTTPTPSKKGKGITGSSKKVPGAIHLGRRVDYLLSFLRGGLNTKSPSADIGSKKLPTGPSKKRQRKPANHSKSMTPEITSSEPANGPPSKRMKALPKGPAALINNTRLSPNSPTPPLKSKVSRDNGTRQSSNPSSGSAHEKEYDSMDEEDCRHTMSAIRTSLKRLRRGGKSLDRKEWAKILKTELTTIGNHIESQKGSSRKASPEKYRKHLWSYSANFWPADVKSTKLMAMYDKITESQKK
Chain of Sialic acid-binding Ig-like lectin 9 (Homo sapiens) (Q9Y336 whole entry): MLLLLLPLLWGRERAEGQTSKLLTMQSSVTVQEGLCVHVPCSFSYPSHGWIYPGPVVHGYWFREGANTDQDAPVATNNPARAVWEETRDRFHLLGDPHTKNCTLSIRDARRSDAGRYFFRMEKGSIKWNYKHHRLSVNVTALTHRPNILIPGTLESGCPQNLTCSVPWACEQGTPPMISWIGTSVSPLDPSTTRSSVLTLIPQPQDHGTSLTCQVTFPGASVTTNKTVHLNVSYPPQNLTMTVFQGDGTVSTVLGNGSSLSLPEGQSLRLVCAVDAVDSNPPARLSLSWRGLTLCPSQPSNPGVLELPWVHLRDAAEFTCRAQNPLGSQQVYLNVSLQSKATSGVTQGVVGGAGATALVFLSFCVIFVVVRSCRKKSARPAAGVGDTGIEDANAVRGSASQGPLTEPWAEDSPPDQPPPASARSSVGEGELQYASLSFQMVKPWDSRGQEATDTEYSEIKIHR
Chain of Protein translocase subunit SecA (Escherichia coli (strain K12)) (P10408 whole entry): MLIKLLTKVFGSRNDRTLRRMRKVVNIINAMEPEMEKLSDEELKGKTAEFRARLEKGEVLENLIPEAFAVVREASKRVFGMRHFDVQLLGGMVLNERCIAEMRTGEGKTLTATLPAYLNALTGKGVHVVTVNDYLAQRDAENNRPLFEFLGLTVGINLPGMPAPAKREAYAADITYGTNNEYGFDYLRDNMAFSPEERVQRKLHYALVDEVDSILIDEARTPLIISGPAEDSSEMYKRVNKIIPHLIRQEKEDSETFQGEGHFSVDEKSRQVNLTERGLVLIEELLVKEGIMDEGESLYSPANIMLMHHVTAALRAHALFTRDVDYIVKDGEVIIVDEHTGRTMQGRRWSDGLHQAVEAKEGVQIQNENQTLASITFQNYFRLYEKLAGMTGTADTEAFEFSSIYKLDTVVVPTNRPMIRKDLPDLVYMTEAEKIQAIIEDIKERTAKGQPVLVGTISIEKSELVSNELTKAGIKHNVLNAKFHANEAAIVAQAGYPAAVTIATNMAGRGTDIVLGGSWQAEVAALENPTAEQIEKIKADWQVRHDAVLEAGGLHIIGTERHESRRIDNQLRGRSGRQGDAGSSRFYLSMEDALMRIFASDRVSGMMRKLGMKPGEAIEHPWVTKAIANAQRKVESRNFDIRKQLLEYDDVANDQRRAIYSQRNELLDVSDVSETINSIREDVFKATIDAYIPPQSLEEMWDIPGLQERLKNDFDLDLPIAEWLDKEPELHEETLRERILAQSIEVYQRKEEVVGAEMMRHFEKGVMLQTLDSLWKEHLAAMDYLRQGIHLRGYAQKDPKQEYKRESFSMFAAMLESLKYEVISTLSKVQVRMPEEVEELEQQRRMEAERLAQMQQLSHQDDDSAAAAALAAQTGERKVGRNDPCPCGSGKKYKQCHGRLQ

On to `O=C(c1ccsc1)N1CC[C@H]2C[C@@H](c3nnc(C4CC4)o3)O[C@@H]2C1`, for which the Percent Effect in assay [1] is -1.93%; in assay [2], 7.79%; in assay [3], 1.35%; in assay [4], -4.04%; with Trypanosoma cruzi it was -1.08%; in assay [5] it was 12.3%. Besides, the Percent Effect is 19.5% in [6]; -4.29% in the assay filed under Homo sapiens; 2.12% in [7]; 11.5% in assay [8]; -7.52% in assay [9].
As to `O=C(c1cscn1)N1CCC2(CCN(Cc3cccs3)CC2)C1`, the Percent Effect in [1] was -5.71%; in [2], 8.11%; in assay [3] it was 6.09%; in assay [4] it was -2.27%; with Trypanosoma cruzi, 0.489%; in [5], 2.23%. The Percent Effect in assay [6] came out at 19%; in the assay filed under Homo sapiens, 9.36%; in assay [7], 1.08%; in assay [8], 15.4%; in [9], 0.482%.
`OCCn1cc(CN2CCN(CCOc3ccccc3F)CC2)cn1`: the Percent Effect was -9.62% in assay [1]; 0% in [2]; 7.1% in assay [3]; 3.17% in assay [4]; -5.48% with Trypanosoma cruzi; 2.03% in assay [5]. Further, the Percent Effect is 4.49% in assay [6]; 11.7% in the assay listed under Homo sapiens; -2.97% in assay [7]; -8.54% in assay [8]; 11.3% in [9].
With `O=c1[nH]c2nc(N3CCSCC3)ncc2c(=O)n1-c1cccc(F)c1`, the Percent Effect in [1] is -3.04%; in assay [2], 7.89%; in assay [3] it was 7.15%; in assay [4] it was -1.69%; in the assay with Trypanosoma cruzi, -1.46%; in [5], 5.92%. Further, the Percent Effect in assay [6] is 15.4%; in the assay filed under Homo sapiens, 9.74%; in assay [7] it was 3.19%; in [8] it was 10.4%; in assay [9] it was -0.88%.
`Cc1noc(C)c1CN(C)CC1CCCN1c1cccnn1` (stereo unspecified): the Percent Effect in assay [1] is -3.03%; in assay [2] it was 13%; in assay [3] it was 1.18%; in [4], -2.33%; with Trypanosoma cruzi it was 0.0979%; in [5] it was 0.21%. Besides, the Percent Effect in assay [6] was 11.7%; in the assay filed under Homo sapiens, 11.2%; in assay [7], 6.67%; in assay [8], 18.8%; in [9], -25.9%.
For `O=C(NCCc1cccc(F)c1)NCC(O)c1cccc(F)c1` (stereo unspecified), the Percent Effect was -2.56% in assay [1]; 5.41% in assay [2]; 4.6% in [3]; 6.95% in assay [4]; 1.04% in the assay with Trypanosoma cruzi; 1.6% in assay [5]. Besides, the Percent Effect in assay [6] was 7.93%; in the assay listed under Homo sapiens it was 10.8%; in assay [7] it was 8.37%; in assay [8], 23.5%; in assay [9] it was -3.01%.
`Cc1noc(C)c1C(=O)N(C)Cc1nc(-c2ccccn2)no1`: the Percent Effect was -7.17% in assay [1]; 2.67% in assay [2]; -0.593% in assay [3]; 19% in assay [4]; 2.43% in the assay with Trypanosoma cruzi; 4.69% in assay [5]. Besides, the Percent Effect in assay [6] is 4.53%; in the assay listed under Homo sapiens it was -1.43%; in assay [7], 4.92%; in [8], 11.1%; in assay [9], -3.45%.
Turning to `CCc1nc(C2CCCN(C(=O)c3ccc4[nH]nnc4c3)C2)no1` (stereo unspecified), the Percent Effect in assay [1] is -3.01%; in assay [2], 0%; in assay [3], 1.62%; in [4], 0.134%; with Trypanosoma cruzi, -4.8%; in assay [5], 4%. Further, the Percent Effect is 17.2% in assay [6]; 11.3% in the assay filed under Homo sapiens; 0% in [7]; 0% in assay [8]; -11.2% in assay [9].
For the molecule `CC(NC(=O)c1cc(-c2cccc(Cl)c2)no1)C(=O)N1CCCC1` (stereo unspecified), the Percent Effect is -2.69% in assay [1]; 0% in [2]; 16.6% in [3]; -3.21% in assay [4]; -5.16% in the assay on Trypanosoma cruzi; -2.37% in assay [5]. Besides, the Percent Effect in [6] is 7.19%; in the assay filed under Homo sapiens, -1.32%; in assay [7] it was 2.13%; in assay [8] it was 0%; in assay [9], -4.18%.
On to `CCOCCN1CCN(Cc2nc(C3CC3)no2)CC1CC` (stereo unspecified), for which the Percent Effect is -6.05% in assay [1]; 5.48% in assay [2]; 6.32% in assay [3]; 25.2% in [4]; 10.4% with Trypanosoma cruzi; 0.909% in assay [5]. Further, the Percent Effect in assay [6] was 9.41%; in the assay listed under Homo sapiens, 2.26%; in assay [7], 3.23%; in assay [8], 7.5%; in assay [9], -5.89%.
Consider `O=C([C@@H]1CC[C@@H]2[C@@H](CCN2Cc2ccoc2)O1)N1CCCC1`, for which the Percent Effect in assay [1] is -5.35%; in assay [2], 13.5%; in assay [3], -5.44%; in assay [4], 27.1%; in the assay with Trypanosoma cruzi, 0.684%; in assay [5], 4.71%. Also, the Percent Effect in [6] was 17.9%; in the assay filed under Homo sapiens, -10.1%; in assay [7], 7.53%; in [8], 13.6%; in assay [9], -3.6%.
